# High-throughput results (PubChem)
# A selection: hits, their analogues and other compounds. The true share with any hit is near 3.3%.
# ERa SRC1 pot = enhances coactivator binding to human estrogen receptor alpha | P03372 | TR-FRET ERalpha-LBD/SRC-Cy5 coactivator binding, 2 h; 100 = basal binding, no effect | coactivator binding (% of control), % at 25.6 µM | actives 1.3% (n = 86,000) | AID 639; in the data active = activity above about 200%;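 also: binding measured in presence of low estradiol as agonist stimulus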
# Candida biofilm = kills Candida albicans biofilms; C. albicans biofilm + clotrimazole, Alamar Blue; inhibition, % at 6 µM; actives 0.14% (n = 85,000);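 active = inhibition above 20%; inactive = inhibition below 20%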;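 also: preformed 24 hr biofilms exposed to compound for 48 hr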
# ERb coact inh = ER-beta (human) coactivator binding inhibition; inhibition, % at 25.6 µM; AID 633; Q92731; TR-FRET ER-beta LBD / SRC1-Cy5 peptide binding; receptor agonist-loaded with 1 µM estradiol; actives 1.3% (n = 86,000);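 active = compounds whose percent inhibition of the receptor-coactivator binding signal exceeds about 50% in the single-dose screen, limit read from the data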
# Smad3 inh = Smad3 (human) transcription factor binding inhibition; TR-FRET Smad3/Dy647-FoxH1 peptide binding, europium anti-His; inhibition, % at 25 µM; actives 0.29% (n = 88,000);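 active = compounds that reduce the energy-transfer binding signal between the protein and its labelled peptide by more than half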
# FAK blocker = FAK (human) kinase inhibition | Q05397 | biochemical FAK kinase activity assay | inhibition, %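 (tested at 7 µM)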 | actives 0.84% (n = 97,000) | AID 727; in the data active = inhibition above about 19%
# Target sequence (Q05397 whole entry, looked up): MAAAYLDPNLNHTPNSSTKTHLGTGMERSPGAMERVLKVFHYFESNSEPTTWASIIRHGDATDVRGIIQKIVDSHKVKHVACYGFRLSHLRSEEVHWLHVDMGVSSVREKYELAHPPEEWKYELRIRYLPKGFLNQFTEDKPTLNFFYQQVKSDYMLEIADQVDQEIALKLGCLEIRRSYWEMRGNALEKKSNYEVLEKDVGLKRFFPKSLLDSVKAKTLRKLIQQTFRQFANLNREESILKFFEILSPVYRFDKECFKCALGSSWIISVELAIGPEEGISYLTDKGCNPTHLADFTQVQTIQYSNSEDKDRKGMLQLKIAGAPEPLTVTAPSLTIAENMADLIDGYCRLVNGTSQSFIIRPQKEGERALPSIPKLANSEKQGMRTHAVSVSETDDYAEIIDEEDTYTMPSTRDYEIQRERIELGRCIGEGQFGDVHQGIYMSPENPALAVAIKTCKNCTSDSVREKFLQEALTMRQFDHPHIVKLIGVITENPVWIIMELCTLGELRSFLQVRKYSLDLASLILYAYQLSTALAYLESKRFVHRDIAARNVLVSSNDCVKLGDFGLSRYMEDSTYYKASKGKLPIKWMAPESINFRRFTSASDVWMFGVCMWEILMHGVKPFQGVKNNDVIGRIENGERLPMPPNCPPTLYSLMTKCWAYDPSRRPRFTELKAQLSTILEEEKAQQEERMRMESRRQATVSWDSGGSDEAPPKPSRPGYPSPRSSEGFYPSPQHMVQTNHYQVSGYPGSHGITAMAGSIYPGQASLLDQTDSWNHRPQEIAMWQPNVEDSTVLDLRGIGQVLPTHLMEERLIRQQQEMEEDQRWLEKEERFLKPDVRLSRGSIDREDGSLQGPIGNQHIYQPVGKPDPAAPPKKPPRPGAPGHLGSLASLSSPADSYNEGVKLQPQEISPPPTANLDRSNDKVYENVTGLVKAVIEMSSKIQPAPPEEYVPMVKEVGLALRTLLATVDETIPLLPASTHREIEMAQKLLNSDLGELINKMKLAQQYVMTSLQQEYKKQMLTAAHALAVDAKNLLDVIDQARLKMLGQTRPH
# ERa coact inh = blocks coactivator binding to human estrogen receptor alpha. P03372. TR-FRET ER-alpha LBD / SRC-1 peptide, estradiol-bound. inhibition, % at 25.6 µM. actives 1.7% (n = 86,000). AID 629; in the data active = inhibition above about 50%
# Numbers stand for hits; - = inactive; . = no result shown; [ ] = remark or other dose.
SMILES,ERa SRC1 pot,Candida biofilm,ERb coact inh,Smad3 inh,FAK blocker,ERa coact inh
O=C(O)CSc1ccc(N=C=S)cc1,.,.,.,-,.,.
CN1C[C@H](c2ccccc2)C(O)([C@]2(c3ccccc3)CN(C)C[C@H](c3ccccc3)C2=O)[C@H](c2ccccc2)C1 (some centres undefined),.,.,.,-,.,.
O=C(Oc1ccc(-c2cnc3ccccc3n2)cc1)c1cccc([N+](=O)[O-])c1,.,.,.,.,-,.
Cc1cc(C(=O)Nc2ccccc2)oc1C,-,-,-,-,-,-
Oc1ccc(Nc2nc3ccccc3nc2Nc2ccc(O)cc2)cc1,-,-,83[fluorescence artefact?],-,-,73[fluorescence artefact?]
Cc1csc(NC(=O)c2sc3nc(-c4cccs4)ccc3c2N)n1,-,-,53[fluorescence artefact?],-,-,85[fluorescence artefact?]
Cc1cc(C)n2nc(SCc3cc(=O)oc4cc(O)ccc34)nc2n1,-,-,62[fluorescence artefact?],-,-,58
Cc1nc2ccccc2n1CCC(=O)O,-,-,-,-,-,-
CCn1c(NN)nc2sc3c(c2c1=O)CCC3,-,-,52,-,-,-
CCc1ccc(C(=O)COC(=O)CNC(=O)c2ccco2)cc1,-,-,-,-,.,-
Cc1ccc(S(=O)(=O)O[C@H]2C[C@@H](C(C)(C)C)CC[C@@H]2c2ccccc2)cc1,.,.,.,-,.,.
Cc1cccc(OCc2nnc(SCC(=O)Nc3ccc(C)c(C)c3)o2)c1,230,-,-,-,-,-
CC1CCC2(CC1)NC(=S)N(c1ccccc1)N2 (centres undefined),-,83,-,-,-,-
COC(=O)c1ccc(CSc2nc(C)nc3sc(C)c(C)c23)o1,-,-,-,-,-,55.4
CN(N=O)c1ccc(/C=C/c2ccnc3ccccc23)cc1,.,.,.,-,.,.
Cc1ccc(-n2c(C)cc(/C=c3/sc4nc5ccccc5n4c3=O)c2C)cc1,-,-,-,-,-,-
CCC(C)N(C(=O)Cn1nnc2ccccc21)C(C(=O)Nc1ccc(F)cc1)c1cccc(OC)c1 (centres undefined),.,.,.,.,-,.
C=CCn1c(SCc2cc(=O)n3ccsc3n2)nnc1C1CCCCC1,-,-,55[fluorescence artefact?],-,-,82[fluorescence artefact?]
COc1ccc(CC(NC(C)=O)C(=O)NC2CCN(C(=O)Nc3ccc(Cl)cc3)CC2)cc1OC (centres undefined),-,-,-,79,-,-
CCCSc1nnc(NC(=O)Nc2ccccc2)s1,-,-,-,-,.,-
CC(C)Sc1nc(SCC(=O)NCc2ccco2)c2c3c(sc2n1)COC(C)(C)C3,-,-,-,-,.,-
CC(=O)N[C@H](Cc1ccc(O)cc1)C(=O)O,.,.,.,-,.,.
COc1cc2c3nnc(-c4ccc(F)cc4)c-3cn(Cc3cccc(C)c3)c2cc1OC,366[fluorescence artefact?],-,-,-,-,-
O=C(Nc1ccccc1C(=O)O)c1ccc2ccccc2n1,-,-,91[fluorescence artefact?],-,-,-
O=C(Nc1nc(-c2ccccn2)cs1)c1ccc(Br)s1,472.6,-,-,-,-,-
SMILES,ERa SRC1 pot,Candida biofilm,ERb coact inh,Smad3 inh,FAK blocker,ERa coact inh
Cc1n[nH]c(=O)nc1Nc1ccc(O)cc1,-,-,-,-,-,-
CCOC(=O)CSc1cccc2cccnc12,237[fluorescence artefact?],-,-,-,-,-
COc1ccc(Cl)cc1NC(=O)Nc1cccc([N+](=O)[O-])c1C,.,.,.,.,-,.
CSc1nc(NCC(C)C)c2c3c(sc2n1)CN(C)CC3,.,.,.,.,-,.
CCc1cc2cc(C(=O)Nc3ccc(F)cc3)sc2s1,308.2[fluorescence artefact?],-,-,-,-,-
COc1ccc(-c2noc(CSc3nc(-c4ccccc4)cc(=O)[nH]3)n2)cc1,242[fluorescence artefact?],-,-,-,-,-
O=C1OC2(c3ccc(O)cc3Oc3cc(O)ccc32)c2c1c(-c1ccccc1)c(-c1ccccc1)c(-c1ccccc1)c2-c1ccccc1,.,.,.,-,.,.
CN(C)CC(=O)N1c2ccccc2CCc2ccc(NC(=O)c3ccc(N)cc3)cc21,-,-,69[fluorescence artefact?],-,-,79
COc1ccc(-c2nnn(CC(=O)Nc3sc4c(c3C#N)CCCC4)n2)cc1,-,-,-,-,-,51[fluorescence artefact?]
CCOCCCNC(=O)C1c2ccccc2C(=O)N2CCc3ccccc3C12 (centres undefined),-,-,-,-,-,-
CCOC(=O)[C@@H](O)Cc1cnc2ccccc2n1,.,.,.,-,.,.
CC(C)=C[C@H]1[C@H](C(=O)Oc2ccccc2C(C)C)C1(C)C,.,.,.,-,.,.
O=C(Nc1ccccc1N1CCCC1)c1ccco1,-,-,-,-,-,-
COc1ccc(-n2c(Cc3cccn3C)nnc2SCC(=O)Nc2ccc(C)c(Cl)c2)cc1,-,-,-,-,.,-
Cc1cc2cc(C(c3nnnn3Cc3ccco3)N3CCCCC3)c(=O)[nH]c2cc1C (centres undefined),-,-,-,-,-,-
COc1ccc(OCC(=O)NCCCN2CCOCC2)cc1,-,-,-,-,-,-
CCCSc1nc(SCC(=O)NCc2ccccc2)c2c3c(sc2n1)COC(C)(C)C3,294[fluorescence artefact?],-,-,-,-,-
Cc1oc(CC(C)C)c(CN)c1C(=O)O,.,.,.,.,-,.
CCC(C)Sc1nc2ccccc2c(=O)[nH]1 (centres undefined),-,-,-,-,-,-
Cc1cc(C(F)(F)F)nn1CCCNC(=O)c1cnccn1,-,.,-,-,.,-
COc1cccc(-n2nnnc2SCC(=O)N2CCCc3ccccc32)c1,-,-,-,-,-,-
CSc1nc(NCCOCCO)c2sc3nc(-c4ccco4)c4c(c3c2n1)CCC4,-,-,76.0[fluorescence artefact?],-,.,79.0
COc1ccc(OC)c(NC(=O)C2CCN(Cc3cnn(-c4ccccc4)c3-n3cccc3)CC2)c1,215,-,-,-,-,-
O=c1[nH]c2cc3c(cc2cc1C(c1nnnn1Cc1ccccc1)N1CCCc2ccccc21)OCO3 (centres undefined),-,-,-,-,-,56[fluorescence artefact?]
CCNC(=O)CC1C(=O)N(c2ccc(F)cc2)C(=O)N1CCC(C)C (centres undefined),-,-,-,-,-,-
O=C(Nc1ccccc1C(=O)O)c1ccccc1,-,-,51,-,-,-
